In PubChem BioAssay (NCATS):
Records with an inconclusive call do not appear. Calls of active or inactive are those of the source. Unless noted, no rule for the calls is given here.

Tests used:
[1] = qHTS profiling of the MIPE4 collection as inhibitors of Plasmodium falciparum (3D7) proliferation (AID 743344);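 also: scaled between DMSO vehicle wells and 0.29 µM artemisinin as full inhibition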; conditions: P. falciparum 3D7 in erythrocytes, SYBR Green DNA fluorescence, 72 h; at 28.5 µM unless noted
Procedure, shortened: (§1)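 Parasite DNA was quantified by SYBR Green I fluorescence (ex 485, em 535 nm) after overnight lysis in saponin/Triton buffer at room temperature. Cultures at 0.3% parasitemia and 2.5% hematocrit were first exposed to compound for 72 h at 37 C; signals were normalised to artemisinin (0.29 uM) and vehicle wells.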

[2] = qHTS profiling of the MIPE4 collection as inhibitors of Plasmodium falciparum (DD2) proliferation (AID 743345); conditions: P. falciparum Dd2 in erythrocytes, SYBR Green DNA, 72 h; at 28.5 µM unless noted
Procedure, shortened: as §1

[3] = qHTS profiling of the MIPE4 collection as inhibitors of Plasmodium falciparum (DD2) proliferation (Rep 2) (AID 743346); conditions: P. falciparum Dd2 in erythrocytes, SYBR Green DNA, 72 h; at 28.5 µM unless noted
Procedure, shortened: as §1

[4] = qHTS profiling of the MIPE4 collection as inhibitors of Plasmodium falciparum (HB3) proliferation (AID 743347);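 also: plate controls were DMSO vehicle wells for no effect and artemisinin wells for full effect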; conditions: P. falciparum HB3 in erythrocytes, SYBR Green DNA, 72 h; at 28.5 µM unless noted
Procedure, shortened: as §1

[5] = High-throughput drug toxicity screening in the BPDCN cell line Gen2.2 (AID 1224824); conditions: Gen2.2 BPDCN cells; at 45.8 µM (top of the series) unless noted;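 also: cells exposed to compounds for 48 h before reading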
Procedure, shortened: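 Gen2.2, 500 cells/well, phenol red-free RPMI/10% FBS/Pen-Strep; 48 h cpd, 37 °C/5% CO2; CTG lum, 15 min RT. Norm: DMSO = 100%, bortezomib 9.2 uM final = 0%.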

[6] = High-throughput drug toxicity screening in the BPDCN cell line Cal-1 (AID 1224825); conditions: Cal-1 BPDCN cell viability, qHTS; at 45.8 µM (top of the series) unless noted
Procedure, shortened: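 Viability of the BPDCN line Cal-1 is measured as ATP-based luminescence (CellTiter-Glo) following 48 h incubation with compounds. Percent activity uses DMSO-treated wells as 100% and 9.2 uM bortezomib as 0%.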

[7] = qHTS assay for measurement of the activity of small molecule inhibitors on Zika virus induced Caspase-3 activity in human iPSC derived neural progenitor cells (hNPCs) (AID 1224857; active = well fitted inhibition curve with a large enough effect; also: nearly all actives have a fitted effect of over 65% in size; also: potency is read from the fitted curve at half-maximal effect; as to activity change, negative = inhibition: % of control where 0% means no effect)
Procedure, shortened: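 Caspase-3/7 induction by a 6-hour ZIKV infection was quantified with a luminescent Caspase-Glo 3/7 reagent incubated 30 minutes at room temperature. Compounds were preincubated with hNPCs for 1 hour; inhibition was calculated against uninfected and infected control wells.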

[8] = qHTS assay for measurement of the activity of small molecule inhibitors on Zika virus induced Caspase-3 activity in human astrocytoma cells (AID 1224859; active = well fitted inhibition curve with a large enough effect;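 also: plate controls were ZIKV-infected untreated cells for no effect and uninfected cells for full effect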)
Procedure, shortened: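 In SNB-19 cells plated at 250 cells/well and grown 16-20 h, compounds were applied 1 h before ZIKV (2 FFU/cell). Six hours later caspase-3/7 luminescence was recorded.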

[9] = qHTS Screen of the MIPE 4.0 Collection Against Ewings Sarcoma (RDES) (AID 1259252; active = well fitted inhibition curve with a large enough effect; also: nearly all actives have a fitted effect of over 35% in size; also: potency is read from the fitted curve at half-maximal effect)
Procedure, shortened: (§2)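 Here, cells in 5% FBS RPMI were exposed for two days (48 h) to compound dilutions added four hours after plating. ATP-based CellTiter-Glo luminescence measured viability, normalized to vehicle and no-cell blanks.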

[10] = qHTS Screen of the MIPE 4.0 Collection Against Ewings Sarcoma (TC71) (AID 1259253; active = well fitted inhibition curve with a large enough effect; also: nearly all actives have a fitted effect of over 40% in size; also: potency is read from the fitted curve at half-maximal effect)
Procedure, shortened: as §2

[11] = qHTS Screen of the MIPE 4.0 Collection Against Ewings Sarcoma (EW8) (AID 1259255; active = well fitted inhibition curve with a large enough effect; also: nearly all actives have a fitted effect of over 35% in size; also: potency is read from the fitted curve at half-maximal effect;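 as to viability: 100% = DMSO-treated cells and 0% = medium-only wells without cells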)
Procedure, shortened: as §2

Compound | parasite growth, % of DMSO control [1] | parasite growth remaining, % of DMSO control (lower = more inhibition) [2] | parasite growth, % of control (lower = inhibition) [3] | growth, % of control [4] | cell viability, % of control (lower = more cytotoxic) [5] | viability (% of control) [6] | Potency [7] | Potency [8] | Potency [9] | Potency [10] | Potency [11] | activity change, negative = inhibition [7] | activity change, negative = inhibition [8]
C=CCNC1=C2C[C@@H](C)C[C@H](OC)[C@@H](O)[C@@H](C)C=C(C)[C@H](OC(N)=O)[C@@H](OC)C=CC=C(C)C(=O)NC(=CC1=O)C2=O | 5.05% | 7.22% | 9.89% | 4.67% | 6.66% | 5.31% | inactive | inactive | 6.62 µM (active) | 3.72 µM (active) | 10.5 µM (active) | – | –
COc1cc(OC)c(C=CS(=O)(=O)Cc2ccc(OC)c(NCC(=O)O)c2)c(OC)c1 | 88.3% | 82.7% | 77.6% | 68.2% | 5.33% | 8.09% | inactive | inactive | 0.0935 µM (active) | 0.187 µM (active) | 0.235 µM (active) | – | –
CN(C)CC(=O)N1CCC(c2ccc(NC(=O)c3ncc(C#N)[nH]3)c(C3=CCCCC3)c2)CC1 | 12.3% | 16.6% | 12.3% | 9.47% | 168% | 28.6% | inactive | inactive | 13.2 µM (active) | 16.6 µM (active) | 18.7 µM (active) | – | –
CC(=O)OCC(=O)[C@@]12N=C(C)O[C@H]1C[C@H]1[C@@H]3CCC4=CC(=O)C=C[C@]4(C)[C@@H]3[C@@H](O)C[C@@]12C | 89.5% | 90% | 68.3% | 84% | 94.7% | 57.7% | inactive | inactive | inactive | inactive | inactive | – | –
COc1cccc2c1C(=O)c1c(O)c3c(c(O)c1C2=O)C[C@@](O)(C(=O)CO)C[C@@H]3O[C@H]1C[C@H](N)[C@@H](O)[C@H](C)O1 | 3.7% | 4.88% | 4.28% | 2.54% | 8.09% | 4.51% | inactive | inactive | 0.264 µM (active) | 0.187 µM (active) | 0.0296 µM (active) | – | –
C=CC(=O)Nc1ccc2ncnc(Nc3ccc(OCc4cccc(F)c4)c(Cl)c3)c2c1 | 6.97% | 19.9% | 16.4% | 5.29% | 13% | 2.97% | inactive | inactive | 0.148 µM (active) | 1.18 µM (active) | 2.09 µM (active) | – | –
O=C(O)[C@H](CC(=O)N1C[C@@H]2CCCC[C@H]2C1)Cc1ccccc1 | 71.6% | 103% | 69.7% | 57.9% | 133% | 89.5% | 23.5 µM (active) | inactive | inactive | inactive | inactive | – | –
CC(C)NC[C@@H](C(=O)N1CCN(c2ncnc3c2[C@H](C)C[C@H]3O)CC1)c1ccc(Cl)cc1 | 5.13% | 64.9% | 5.81% | 2.94% | 1.71% | 1.88% | inactive | inactive | 4.69 µM (active) | 11.8 µM (active) | 1.66 µM (active) | – | –
CC(C)n1cnc2c(NCCc3ccc(O)cc3)nc(-c3csc4ccccc34)nc21 | 5.76% | 9.54% | 13.2% | 8.98% | 11.4% | 2.43% | inactive | inactive | 2.35 µM (active) | 4.18 µM (active) | 13.2 µM (active) | – | –
CCC(C=C[C@@H]1OC(=O)C=C[C@H]1C)=C[C@H](C)CC=CC(C)=C[C@@H](C)C(=O)[C@@H](C)[C@H](O)[C@@H](C)CC(C)=CC(=O)O | 402% [at 1.06 µM] | 97.4% [at 1.06 µM] | 106% [at 1.06 µM] | 577% [at 1.06 µM] | 5.63% [at 1.72 µM] | 5.92% [at 1.72 µM] | – | – | 0.022 µM (active) | 0.022 µM (active) | 0.0156 µM (active) | 14.9% [at 1.73 µM] (inactive) | 5.61% [at 1.73 µM] (inactive)
O=C(Nc1cccc(Nc2ncc(Br)c(NCCc3cnc[nH]3)n2)c1)N1CCCC1 | 7.42% | 13.6% | 17.4% | 3.84% | 15.3% | 2.84% | inactive | inactive | 7.43 µM (active) | 6.62 µM (active) | 0.235 µM (active) | – | –
CC(C)c1cc(C(C)C)c(CC(=O)NS(=O)(=O)Oc2c(C(C)C)cccc2C(C)C)c(C(C)C)c1 | 82.5% | 89.6% | 80.1% | 89.6% | 94.3% | 60.9% | inactive | inactive | 7.43 µM (active) | 0.743 µM (active) | 7.43 µM (active) | – | –
CCn1c(=O)c2c(nc(C=Cc3ccc(OC)c(OC)c3)n2C)n(CC)c1=O | 37.9% | 83.4% | 34.2% | 47.9% | 193% | 99.5% | inactive | inactive | inactive | inactive | inactive | – | –
Nc1nc2c(c(=O)[nH]1)N(C=O)[C@H](CNc1ccc(C(=O)N[C@@H](CCC(=O)O)C(=O)O)cc1)CN2 | 106% | 96.2% | 86.2% | 103% | 118% | 92.1% | inactive | inactive | inactive | inactive | inactive | – | –
CCc1cc(C(C)=NOCc2ccc(C3CCCCC3)c(C(F)(F)F)c2)ccc1CN1CC(C(=O)O)C1 | 6.45% | 69.4% | 41.3% | 11.3% | 68% | 19.7% | inactive | inactive | inactive | inactive | inactive | – | –
CC(=O)N[C@@H]1[C@H](O[C@@H]2c3ccc(c(Cl)c3)Oc3cc4cc(c3O[C@H]3O[C@H](CO)[C@@H](O)[C@H](O)[C@H]3NC(=O)CCCCCCCC(C)C)Oc3ccc(cc3Cl)C[C@H]3NC(=O)[C@H](N)c5ccc(O)c(c5)Oc5cc(O)cc(c5)[C@H](NC3=O)C(=O)N[C@H]4C(=O)N[C@H]3C(=O)N[C@@H]2C(=O)N[C@@H](C(=O)O)c2cc(O)cc(O[C@H]4O[C@H](CO)[C@@H](O)[C@H](O)[C@H]4O)c2-c2cc3ccc2O)O[C@H](CO)[C@@H](O)[C@@H]1O | 395% | 99.1% | 159% | 675% | 82.7% | 104% | inactive | inactive | inactive | inactive | inactive | – | –
CCOC(=O)C1=C(C)NC(=S)NC1c1cccc(O)c1 (configuration not stated) | 90.7% | 93.6% | 85.5% | 39% | 48.9% | 19.3% | inactive | inactive | 0.264 µM (active) | 0.105 µM (active) | 0.0935 µM (active) | – | –
O=c1[nH]c(=O)n([C@H]2C[C@@H](O)[C@@H](CO)O2)cc1F | 183% | 79.8% | 58.8% | 138% | 74.8% | 19.4% | inactive | inactive | 0.059 µM (active) | 0.0935 µM (active) | 0.059 µM (active) | – | –
C[C@H]1O[C@H](O[C@H]2[C@H](O)[C@@H](O)[C@@H](O[C@H]3[C@H](O)[C@@H](O)C(O)O[C@H]3CO)O[C@H]2CO)[C@H](O)[C@@H](O)[C@H]1N[C@H]1C=C(CO)[C@@H](O)[C@H](O)[C@@H]1O (some centres not stated) | 92.3% | 127% | 88.4% | 103% | 193% | 134% | inactive | inactive | inactive | inactive | inactive | – | –
O=c1c(O)c(-c2ccc(O)c(O)c2)oc2cc(O)ccc12 | 5.73% | 8.33% | 14.7% | 8.07% | 9.57% | 2.16% | inactive | inactive | 14.8 µM (active) | 18.7 µM (active) | 16.6 µM (active) | – | –
Cc1cncc2cccc(S(=O)(=O)N3CCCN(C(=O)CN)C[C@@H]3C)c12 | 85.8% | 89.9% | 51% | 101% | 35.1% | 36.2% | inactive | inactive | 8.33 µM (active) | 14.8 µM (active) | 2.64 µM (active) | – | –
C=C1CCC2[C@](C)(CO)C(O)CC[C@]2(C)C1CC=C1C(=O)OCC1O (some centres not stated) | 94.9% [at 57.5 µM] | 85.2% [at 57.5 µM] | 92.9% [at 57.5 µM] | 46.9% [at 57.5 µM] | 83.8% [at 92.2 µM] | 110% [at 92.2 µM] | inactive | inactive | inactive | inactive | inactive | – | –
CCN(CC)CCNC(=O)c1c(C)[nH]c(C=C2C(=O)Nc3ccc(F)cc32)c1C | 4.82% [at 57.5 µM] | 7.72% [at 57.5 µM] | 16% [at 57.5 µM] | 5.65% [at 57.5 µM] | 7.6% [at 92.2 µM] | 4.58% [at 92.2 µM] | inactive | inactive | 9.59 µM (active) | 13.6 µM (active) | 4.29 µM (active) | – | –
Nc1ccc(C(=O)Nc2cccc(-c3nc(N4CCOCC4)c4oc5ncccc5c4n3)c2)cn1 | 6.14% | 6.97% | 9.55% | 2.51% | 15.1% | 4.11% | inactive | inactive | 18.7 µM (active) | 16.6 µM (active) | 18.7 µM (active) | – | –
COc1ccc(C(C)=O)c(O)c1 | 86.4% | 98.8% | 131% | 95.8% | 146% | 35.9% | inactive | inactive | inactive | inactive | inactive | – | –
Cc1ccc2nc(NCCN)c3ncc(C)n3c2c1 | 63.3% | 41.2% | 33.4% | 81.1% | 2.46% | 3.39% | inactive | inactive | 6.62 µM (active) | 4.18 µM (active) | 9.35 µM (active) | – | –
O=C1CSC(=O)N1C(CCc1ccncc1)COc1ccc(-c2cccc([N+](=O)[O-])c2)cc1 (configuration not stated) | 17.8% | 49.4% | 32.8% | 4.69% | 188% | 33% | inactive | inactive | 2.96 µM (active) | 4.69 µM (active) | 13.2 µM (active) | – | –
